69 molecules from ChEMBL document CHEMBL3988442, “University of Dundee, Small-Polar-MMV Screening Library” (2021) can be followed below.

Out of some 38,000 compounds screened, about 1,200 (3.2%) showed an effect of 50% or more. The median lay at about -58%. The sample holds strong results, similar compounds and a random draw of the others, so the mix is not that of the screen.

The test system of the assay is Plasmodium falciparum. Nature of the assay: Calibr Malaria Delayed Death Assay SOP. More on the design: scale not given: in the data most compounds retested in dose-response had high values. The class given is functional, organism-based. The settings on record: concentration 4.99e-06 (unit not given; other assays of the set use mol/L).
With `Cc1ccc(C(=O)N2CCc3nc4c(C)csc4c(=O)n3CC2)cn1`, the “Percent Effect” value is listed as -115%.

Turning to `COC(=O)c1cccc(C(=O)N(C)Cc2cccc(F)c2)c1`, the “Percent Effect” value is -135.6%.

For the molecule `CC(=O)N1CCc2nc(N(C)C)nc(NCCc3ccccc3)c2CC1`, the “Percent Effect” value was -47.75%.

Regarding `CC(NCc1cnc(N2CCOCC2)nc1)c1ccc(Cl)s1.Cl` (centres undefined), the “Percent Effect” value was -27.68%.

Take `Cc1cc(SCC(N)=O)nc(-c2ccc(F)cc2)n1`: the “Percent Effect” value is 0.2782%.

`OCCN1CCN(CC(O)c2ccc(OC(F)(F)F)cc2)CC1` (centres undefined): the “Percent Effect” value was -7.34%.

Take `CCc1cnc(N)nc1NCCn1cc(Cl)cn1`: the “Percent Effect” value was determined as 54.15%.

For the molecule `COc1ccc(-c2csc3c2c(N)nc(=O)n3CCN(C)C)cc1`, the “Percent Effect” value is on record as -27.97%.

Turning to `CC(O)CN1CCC(CN(C)CCC(=O)NC2CCCC2)CC1` (centres undefined), the “Percent Effect” value is listed as -87.19%.

Consider `O=C(c1cccs1)N1CC[C@H](O)[C@@H]1Cc1ccccc1`, for which the “Percent Effect” value is on record as -5.522%.

For the molecule `CC(NCC1CCN(CCO)CC1)c1cccnc1` (centres undefined), the “Percent Effect” value was -40.75%.

For `Cc1cc(Cl)ccc1C(=O)N1C[C@H](C2CC2)[C@@H](N)C1`, the “Percent Effect” value was 60.81%.

On to `Cc1ccc(CNCc2nccn2C)c(OC(C)(C)C)c1`, for which the “Percent Effect” value was 8.3%.

On to `O=C(O)C(F)(F)F.c1cncc(N2CCCC3(CCN(CC4CCCO4)CC3)C2)c1` (centres undefined), for which the “Percent Effect” value was 46.34%.

For `Cc1ccccc1CN1C[C@@H](CN(C)CCO)[C@@H](CO)C1`, the “Percent Effect” value is given as 6.489%.

For the molecule `CCSc1nnc(CCNC(=O)OC(C)(C)C)o1`, the “Percent Effect” value came to -74.82%.

In the case of `CCc1cc(N2CCC(Nc3ccc(Cl)cn3)CC2)ncn1`, the “Percent Effect” value was -58.54%.

With `COc1cccc(OCCNS(=O)(=O)Cc2ccccc2)c1`, the “Percent Effect” value is -90.07%.

Turning to `OC(CNc1nc(C2CCCC2)nc2c1CCNCC2)C(F)(F)F` (centres undefined), the “Percent Effect” value is 63.72%.

For `Cc1c(C)n(CC(O)CN2CCC(O)CC2)c2c(Cl)cccc12` (centres undefined), the “Percent Effect” value was 43.5%.

As for `NCC1Cc2cc(-c3cncc(C(=O)N4CCOCC4)n3)cc(Cl)c2O1` (centres undefined), the “Percent Effect” value is -15.5%.

For `CCS(=O)(=O)N1CCC2(CCN(Cc3nccs3)CC2)CC1.O=C(O)C(F)(F)F`, the “Percent Effect” value is reported as -47.71%.

As for `NCCC(Cc1ccccc1)c1ccco1` (centres undefined), the “Percent Effect” value was 83.75%.

As for `O=c1cc2c(nn1CN1CCSCC1)CCC2`, the “Percent Effect” value is reported as -0.0745%.

For the molecule `O=C(NCCCN1CCOCC1)c1ccc(-n2ccc3ccccc32)s1`, the “Percent Effect” value is recorded as 33.29%.

Turning to `Cc1ccccc1CN(Cc1ccc(S(C)(=O)=O)cc1)CC(C)C`, the “Percent Effect” value is -26.42%.

In the case of `Cc1nn(C)c2c(N3CCC(C)CC3)nc(C3CC3)nc12`, the “Percent Effect” value is reported as -7.534%.

Take `COc1cc(C)c(S(=O)(=O)CC(=O)N(C)C2CC2)cc1OC`: the “Percent Effect” value was -72.85%.

As to `COc1ccc(C(=O)CCC(=O)NCc2ncc(C)s2)cc1F`, the “Percent Effect” value is -71.69%.

On to `COc1ccc(CNC(C)c2ccc(Cl)cc2)c(OC)c1OC` (centres undefined), for which the “Percent Effect” value was found to be 80.38%.

With `CN1CC(C(=O)N2CCN(c3cccc(Cl)c3)C(=O)C2)NC1=O` (centres undefined), the “Percent Effect” value is -61.36%.

For `CC(=O)N1CCC2(CC1)C(=O)N(c1cccnc1)c1ccc(F)cc12`, the “Percent Effect” value is given as -45.42%.

Regarding `COc1ccc(OCC2CCCN(Cc3ccncc3)C2)cc1` (centres undefined), the “Percent Effect” value was 2.701%.

On to `Cc1cnc(C(=O)N2CCOCC2C)cn1` (centres undefined), for which the “Percent Effect” value is -104.7%.

For `COc1cccc(CNC(=O)N2CCN(Cc3cc(C)on3)CC2)c1`, the “Percent Effect” value is recorded as -21.77%.

Regarding `CC(C)(C)c1nccc(C2(c3ccccc3Cl)CCNCC2)n1`, the “Percent Effect” value was determined as 75.06%.

In the case of `CN(C)CC(=O)N1CCC2(CC1)Cc1ccccc1CN(C)C2=O.O=C(O)C(F)(F)F`, the “Percent Effect” value is recorded as -24.83%.

On to `COC(=O)N1CCCCC1C(=O)N1CCN(c2cccnc2)CC1` (centres undefined), for which the “Percent Effect” value is recorded as -94.01%.

`Cn1ccnc1NC[C@@H]1CCC[C@@H]2CN(Cc3nccs3)C[C@@H]21.O=C(O)C(F)(F)F`: the “Percent Effect” value was -64.87%.

On to `CS(=O)(=O)CCCN(CCCO)C1CCc2ccccc21` (centres undefined), for which the “Percent Effect” value was -127.8%.

As to `CSC1(CNC(=O)NC(C)c2ccc(F)cc2)CCOCC1` (centres undefined), the “Percent Effect” value was -168.4%.

As for `Cc1nc(NC(=O)c2c(-n3cnnn3)sc3c2CCC3)sc1C`, the “Percent Effect” value was -110.9%.

As to `COCCN(Cc1ccoc1)S(=O)(=O)c1cccc(C(F)(F)F)c1`, the “Percent Effect” value was -154.4%.

Turning to `CC(C)Cn1c(=O)n(CCn2cc(Cl)cn2)c2cc(C(=O)O)cnc21`, the “Percent Effect” value is -13.68%.

For the molecule `CC(Cn1cccn1)NCCCc1nc(-c2cccs2)no1` (centres undefined), the “Percent Effect” value is reported as 66.81%.

For the molecule `O=C1COc2cc(C(=O)NS(=O)(=O)c3ccc(F)cc3)ccc2N1`, the “Percent Effect” value is on record as -21.19%.

As for `CSCC[C@@H](CO)NC(=O)c1sc(-c2ccc(Cl)cc2)nc1C`, the “Percent Effect” value is recorded as -102.9%.

With `Cc1ccc(CN2CCN(c3nc4c(s3)c(C)nn4C)C(C)C2=O)cc1` (centres undefined), the “Percent Effect” value was determined as 68.91%.

As for `CN(C)C(=O)CN1CCC2(CCN(C(=O)N3CCCC3)CC2)C1=O`, the “Percent Effect” value is -157.2%.

In the case of `CCC(N)C(=O)N1CCC(OCc2ccc(Cl)c(Cl)c2)CC1.Cl` (centres undefined), the “Percent Effect” value worked out at 65.86%.

As to `CCOC(=O)CN(C)Cc1cnc(C)s1`, the “Percent Effect” value is reported as -144.9%.

For the molecule `O=C(C[C@@H]1COC[C@H]2CN(Cc3cccnc3)C[C@@H]12)NCC1CC1.O=C(O)C(F)(F)F.O=C(O)C(F)(F)F`, the “Percent Effect” value is -77.98%.

With `CCOC(C)C(=O)Nc1ccnn1-c1ccccc1C` (centres undefined), the “Percent Effect” value came to -113.5%.

In the case of `COCCCN(C)C(=O)c1cccc(Nc2cnccn2)c1`, the “Percent Effect” value is on record as -92.25%.

Take `CC(C)OCCC(=O)N1CCN(CC(O)c2ccccc2)CC1` (centres undefined): the “Percent Effect” value is -51.21%.

For `Cc1cc(NCCC(=O)NC2CCCCC2)nc(-c2ccncc2)n1`, the “Percent Effect” value is -22.05%.

Take `Cc1ccc(C(=O)N2CC(=O)N(Cc3cccs3)CC(O)C2)cc1` (centres undefined): the “Percent Effect” value is on record as -71.11%.

Take `O=C(O)c1cc(S(=O)(=O)Nc2cccc3c2OCCO3)c(Cl)cc1F`: the “Percent Effect” value is -73.09%.

Take `CN1CCN(c2ccccc2CNC(=O)CSC(F)(F)F)CC1`: the “Percent Effect” value is reported as 67.15%.

On to `CCN1CCN(CC(O)c2cc(Cl)ccc2Cl)CC1` (centres undefined), for which the “Percent Effect” value was determined as 76.72%.

`CCOC(=O)CSc1nnc(C(N)CC(C)C)o1.Cl` (centres undefined): the “Percent Effect” value is given as -109.2%.

As for `Cc1ccc2nc(CN3CCCCC3CCN3CCOCC3)cn2c1` (centres undefined), the “Percent Effect” value is 7.984%.

For `CC1(C)COCCN1C(=O)c1ccc(Cn2cncn2)cc1`, the “Percent Effect” value was -28.18%.

In the case of `CN(CCOCC(F)(F)F)CC1CCN(CCO)CC1`, the “Percent Effect” value is given as 17.18%.

Consider `O=C(Nc1ccccc1)N1C[C@H]2C[C@H](C(=O)N3CCOCC3)[C@@H](C1)O2`, for which the “Percent Effect” value was -95.7%.

For the molecule `COc1ccc(C(C)NCc2ccsc2)cc1Cn1cccn1` (centres undefined), the “Percent Effect” value is given as 71.68%.

As for `O=S(=O)(c1cc2ccccc2o1)N1CCCC1`, the “Percent Effect” value came to -30.68%.

Consider `CN(C)C(=O)N1CCC2(CCCN(c3ncccn3)C2)C1.O=C(O)C(F)(F)F` (centres undefined), for which the “Percent Effect” value was -156.2%.

Consider `CCC(CNC1CCN(C(C)=O)CC1)Oc1cccc(C)c1` (centres undefined), for which the “Percent Effect” value is reported as 51.47%.
